Over roughly 33,000 sequences, “E-score (-0.5 to 0.5)” has its median near -0.054; the highest 2% begin near 0.35. This is one part of a sample in which the highest values are shown more often than they occur.
biological target: T1, Stb5 (UniProt P38699); experiment: PBM E-score (8-mer binding enrichment) (E-score (-0.5 to 0.5)); higher = stronger / more preferred TF binding; conditions: protein concentration: 200 nM; construct: GST-full length
T1 sequence: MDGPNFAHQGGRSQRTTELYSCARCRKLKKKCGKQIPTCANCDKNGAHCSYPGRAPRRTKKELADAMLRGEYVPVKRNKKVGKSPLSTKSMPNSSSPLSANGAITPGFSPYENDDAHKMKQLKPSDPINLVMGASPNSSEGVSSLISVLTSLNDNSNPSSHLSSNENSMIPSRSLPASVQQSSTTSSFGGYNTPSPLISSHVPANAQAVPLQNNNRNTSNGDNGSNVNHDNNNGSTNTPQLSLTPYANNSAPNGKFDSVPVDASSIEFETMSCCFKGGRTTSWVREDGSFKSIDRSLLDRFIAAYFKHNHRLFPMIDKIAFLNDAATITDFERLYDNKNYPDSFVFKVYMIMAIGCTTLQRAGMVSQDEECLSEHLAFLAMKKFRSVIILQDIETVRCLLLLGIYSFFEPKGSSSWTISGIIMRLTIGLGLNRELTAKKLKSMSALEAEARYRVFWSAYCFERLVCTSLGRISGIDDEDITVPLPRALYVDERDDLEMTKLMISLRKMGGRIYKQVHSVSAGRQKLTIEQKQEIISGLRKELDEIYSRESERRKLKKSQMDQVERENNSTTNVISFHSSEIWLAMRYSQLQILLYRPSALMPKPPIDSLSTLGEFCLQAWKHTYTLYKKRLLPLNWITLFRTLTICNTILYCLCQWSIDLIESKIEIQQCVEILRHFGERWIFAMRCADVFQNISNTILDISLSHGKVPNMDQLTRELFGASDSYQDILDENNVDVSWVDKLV
Outline: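 Masliner-normalised scans of fluorescent anti-GST signal were the basis for scoring. That signal came from GST-tagged yeast transcription factors applied at about 100-200 nM to double-stranded universal all-10-mer Agilent arrays on fresh or once-stripped slides. Each ungapped eight-base word, pooled with its reverse complement, received an E-score from the Universal PBM Analysis Suite.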

Row | Sequence | PBM E-score
1 | GCTTTAAC | -0.0801
2 | GTCCGCTA | 0.374
3 | ATAAGACG | -0.111
4 | ATTAGCTG | -0.119
5 | TGCGGACA | 0.286
6 | AAGTCCGG | 0.43
7 | ATCGGTCC | 0.396
8 | ATATCCCG | 0.275
9 | ATAAACGA | 0.0369
10 | GTACCGAA | 0.145
11 | CACGCCGC | 0.293
12 | AGTGAAGA | -0.155
13 | GGCATTCA | 0.0519
14 | AAAGTCCG | 0.466
15 | ACCGCCTA | 0.206
16 | ATAAGTAC | 0.133
17 | ACCGGCGA | 0.281
18 | AGCGCCGG | 0.376
19 | GCACCGCA | 0.361
20 | TGACGTCA | 0.158
21 | ACTGAAGC | -0.111
22 | CCCCCGAA | 0.213
23 | CCCATATA | 0.0651
24 | CACACCTC | -0.0997
25 | GCCGCCCA | 0.19

Row | Sequence | PBM E-score
26 | CGTGTAAC | 0.134
27 | GGCTCCGA | 0.0871
28 | AAAATATT | 0.114
29 | CCCGGACC | 0.185
30 | GCAGTTGA | -0.177
31 | GAGACCGC | 0.311
32 | CTGCTAGA | 0.0321
33 | CGAAAGAG | -0.0144
34 | ATAAGTCC | 0.443
35 | GGGGGTAA | 0.248
36 | CTGGCCAC | -0.199
37 | CGTCTAAC | 0.0919
38 | ATCGGCGC | 0.291
39 | AGGGTCTA | -0.0622
40 | AGCGGCCA | 0.177
41 | ATCCGCTA | 0.155
42 | ACCGACCA | 0.332
43 | GTAGTAAC | 0.12
44 | ACGGGCCT | 0.376
45 | CCAAGGTA | -0.11
46 | CCATAACG | -0.0562
47 | CGGAGGTC | 0.122
48 | CGTCGGAA | 0.24
49 | AAACCCCT | 0.153
50 | GGGTACCA | -0.157

Row | Sequence | PBM E-score
51 | AGACACCA | -0.13
52 | AGGGGTTC | -0.15
53 | ACTTGCAT | 0.0144
54 | TACATATA | 0.0481
55 | CATCCGAC | 0.288
56 | GGCTAGTA | -0.139
57 | GACCGACC | 0.308
58 | AGCTTTTG | -0.139
59 | CCCGGACA | 0.315
60 | ACCTGATA | 0.0218
61 | CCGCTCCC | 0.247
62 | ACTCGGTA | -0.00538
63 | CCGATACA | 0.28
64 | GAATCCTC | -0.239
65 | AGGGAGTA | -0.109
66 | CGGTCCAA | 0.186
67 | TGCTGCAA | -0.177
68 | GTCCGAAA | 0.259
69 | ATCCGCCC | 0.218
70 | GCCGCCAC | 0.191
71 | ATCGGAGA | 0.33
72 | CGGAGTGC | 0.198
73 | CTCCCGAG | -0.213
74 | TCACCGAA | 0.217
75 | GAGCGGGA | 0.249

Row | Sequence | PBM E-score
76 | CGGGGTCA | 0.441
77 | ATAAAGCC | 0.359
78 | GTCGGGGA | 0.382
79 | CGGAGGGC | -0.0349
80 | ACGGCACC | 0.175
81 | ACCCCCCT | -0.245
82 | AGGTCCTA | 0.0577
83 | AGTACCGA | 0.439
84 | GGTCCGGA | 0.391
85 | AAAGAGAA | -0.00974
86 | ACCTGAAA | -0.098
87 | TCCGTGCA | 0.23
88 | CCGCCGGA | 0.309
89 | AGACACCG | 0.436
90 | CCCTGGAG | -0.234
91 | AAGTCCCG | 0.385
92 | GCACCGAC | 0.45
93 | AATCATTG | -0.314
94 | AGGCGGAC | 0.356
95 | CAGTTGCC | -0.0751
96 | AAACCGGT | 0.304
97 | CCTGCTAG | -0.0487
98 | ATTCAAAG | -0.12
99 | ATCGGTGA | 0.366
100 | CCGGCGGC | 0.327

Row | Sequence | PBM E-score
101 | GACTAGTC | -0.117
102 | AGGCCCAG | -0.226
103 | CGGAAATA | 0.399
104 | AGCCGACG | 0.232
105 | ACAATGAA | -0.0923
106 | CTCTACCC | -0.316
107 | CGGGACTA | 0.451
108 | AAACAGAC | -0.131
109 | ACGCCGTG | 0.297
110 | ATAATACG | 0.153
111 | AGACAGGG | -0.161
112 | CGGAGACG | 0.166
113 | GCCCCCAC | 0.0261
114 | CAACACCC | -0.206
115 | CCGGTGCC | 0.328
116 | ATGTCCTG | -0.0717
117 | CTCTTAAA | -0.0109
118 | GATTAGTA | 0.0787
119 | ACAGCGGG | 0.332
120 | ATCAAAGA | -0.248
121 | CACCACCG | 0.21
122 | ATCAAGGA | -0.12
123 | CCCACAGC | -0.146
124 | AAAACCCG | 0.379
125 | CGGGGTAA | 0.424

Row | Sequence | PBM E-score
126 | AATCTGTG | -0.207
127 | ACGGGGCT | 0.366
128 | AAAAGCCG | 0.38
129 | ACCGTCCA | 0.242
130 | GTCCGACA | 0.403
131 | TCCCGCCA | 0.205
132 | AGGTGTTA | 0.381
133 | GGCCTTAA | 0.377
134 | CCCGATGA | 0.226
135 | CCCATGCC | 0.0152
136 | CGTGTCCC | -0.0774
137 | CAAGGCTG | -0.26
138 | AGTGATAA | -0.0882
139 | AGGTTGTC | -0.204
140 | CGCTTACG | 0.123
141 | CTCCCCGA | 0.225
142 | AAAAACCC | 0.226
143 | CCTCCGTC | 0.195
144 | CGGGCTTC | 0.293
145 | TACTTTGA | -0.207
146 | AAATGCCG | 0.435
147 | ACCGCTCT | 0.226
148 | GGCGGAAA | 0.227
149 | CTAATCCC | 0.354
150 | AAACCCCA | 0.0234

Row | Sequence | PBM E-score
151 | CACCGCTC | 0.402
152 | ACCTCCGA | 0.364
153 | AGGACTGA | -0.184
154 | AGTCGGAC | 0.398
155 | CACCGCTA | 0.388
156 | AGAACCAC | 0.0238
157 | AATGACCG | 0.365
158 | GGTTGGAC | -0.0385
159 | AGGAACTA | 0.0488
160 | AGCTATTA | -0.041
161 | AGGGTGTA | -0.236
162 | GTCCACGA | -0.134
163 | CTTACCGA | 0.0867
164 | CACCCCCC | -0.14
165 | AAGCCGCT | 0.134
166 | AACCGTCG | 0.212
167 | ATTAGTCC | 0.248
168 | CGGCTTAA | 0.351
169 | CGTACCGA | 0.205
170 | ATACCCCA | -0.0468
171 | TAAAACTA | -0.0104
172 | ACGGATAT | 0.367
173 | GCGGCACC | 0.353

— the supplement of paper PMC3334620
